Experimental findings from PubChem BioAssay (EPA / NIEHS) are described below.

Structures are written as SMILES. Records with an inconclusive call do not appear. Active and inactive are the calls of the source. Rule for the calls: active = hit-call score of the fitted dose curve at least 0.9, where 1 is the maximum; inconclusive = response in the unintended direction; inactive = score below 0.9.

Chain of rat Neurokinin-1 Receptor (NK1), Tacr1 (gene 24807) (P14600 whole entry, looked up): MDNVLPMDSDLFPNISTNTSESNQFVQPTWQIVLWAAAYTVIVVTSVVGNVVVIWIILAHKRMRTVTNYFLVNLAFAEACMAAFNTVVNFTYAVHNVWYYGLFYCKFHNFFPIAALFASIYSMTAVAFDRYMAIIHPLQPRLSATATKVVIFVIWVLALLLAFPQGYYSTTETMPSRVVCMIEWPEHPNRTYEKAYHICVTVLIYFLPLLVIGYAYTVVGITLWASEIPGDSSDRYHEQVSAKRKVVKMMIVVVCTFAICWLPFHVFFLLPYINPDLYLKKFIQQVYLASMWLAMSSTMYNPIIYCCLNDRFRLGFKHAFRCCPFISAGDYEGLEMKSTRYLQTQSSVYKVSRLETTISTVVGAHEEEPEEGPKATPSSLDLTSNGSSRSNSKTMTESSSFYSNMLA

The assay concerns the target rat Neurokinin-1 Receptor (NK1), Tacr1 (gene 24807) (UniProt P14600). Briefly: NVS_GPCR_rNK1: NovaScreen (NVS) G Protein-Coupled Receptor Assay for rat Neurokinin-1 Receptor (NK1) (AID 2283309). The procedure:
NVS_GPCR_rNK1 is a biochemical, single-readout assay that uses extracted gene-proteins from Rat submaxillary gland membranes in a tissue-based cell-free assay. Measurements were taken 1 hour after chemical dosing in a 48-well plate.NVS_GPCR_rNK1 is one of one assay component(s) measured or calculated from the NVS_GPCR_rNK1 assay. It is designed to make measurements of radioligand binding, a form of binding reporter, as detected with scintillation counting signals by Filter-based radiodetection technology.Data from the assay component NVS_GPCR_rNK1 was analyzed into 1 assay endpoint. This assay endpoint, NVS_GPCR_rNK1, was analyzed in the positive analysis fitting direction relative to DMSO as the negative control and baseline of activity. Using a type of binding reporter, loss-of-signal activity can be used to understand changes in the binding as they relate to the gene Tacr1. Furthermore, this assay endpoint can be referred to as a primary readout, because the performed assay has only produced 1 assay endpoint. To generalize the intended target to other relatable targets, this assay endpoint is annotated to the gpcr intended target family, where the subfamily is rhodopsin-like receptor.
Binding assays used specific radioligands (tritiated, iodinated) with non-radioactive competitive displacement ligands in agonist or antagonist protocols (as indicated) and various reference compounds and inhibitors to titrate specific binding to receptors and transporters. Most enzyme assays (CYPs, kinases, phosphatases, proteases, HDACs) used recombinant protein and specific substrates (fluorescence mostly, some colorimetric and radioactive) and inhibitors, followed by a biochemical separation of substrate and product. All assays for the biochemical HTS were initially run in duplicate at a single concentration (10 uM for CYP450 assays and 25 uM for all others). […] Each assay was run with positive and negative controls, and concurrent controls on every plate. The follow-up (secondary) screen tested active chemical-pairs in concentration series, as well as a few additional assays not tested in the primary screen, some selected negative inactives, and several cases re-run in the concentration series for confirmatory purposes.
Consider `CCCCC(CC)COC(=O)CCCCCCCCC(=O)OCC(CC)CCCC` (stereo not given), for which the result was inactive. For `Cc1[nH]cnc1C[C@H]1CCc2c(C)c3ccccc3n2C1=O`, the result was inactive. As to `COc1ccc(-n2nc(C(F)F)cc2-c2ccc(S(C)=O)cc2)cc1` (stereo not given), the AC50 (as a rule, the concentration at which the activity in the assay is half-maximal) is 25 µM (active). For `CCOC(=O)c1ccc(C2CCC(NC[C@H](O)COc3ccc(O)c(NS(C)(=O)=O)c3)CC2)cc1` (stereo not given in full), the call was inactive.

For `CCOc1cccc(-n2cc(C(=O)N3CCN(c4cc(C(=O)O)c5ccccc5c4)CC3)nc2-c2ccc(C)cc2)c1`, the AC50 is 14.8 µM (active). As for `CCCN(C1CCN(C(=O)C2CCNCC2)CC1)[C@@H]1CCc2ccc(OC)cc2C1`, the result was inactive. Take `CNS(=O)(=O)c1cc(C(=O)N2CCC(CCN3C4CCC3CC(n3c(C)nc5ccccc53)C4)(c3cccc(F)c3)CC2)c(Cl)cc1F` (stereo not given): the AC50 was 25 µM (active). Regarding `CC[C@H]1CC[C@H](NCc2cc3c(cc2OC)[C@H]2C[C@H]2C(=O)N3C)[C@H](c2ccccc2)N1`, the AC50 is 0.296 µM (active). For `CCOC(=O)CC(CC(=O)OCC)(OC(C)=O)C(=O)OCC`, the call was inactive. As to `Cn1c(=O)cc(Oc2ccc(F)cc2F)c2cnc(NCC(C)(C)O)nc21`, the AC50 was 20.3 µM (active).
